# Article PMC7862700, “An all-to-all approach to the identification of sequence-specific readers for epigenetic DNA modifications on cytosine”
# Legend:
# Assay in all cases: DAPPL (digital affinity profiling via proximity ligation, sequencing); 10 mM Tris-HCl pH 7.5, 50 mM NaCl, 1 mM DTT, 4% glycerol, room temperature, 30 min; GST-TFs on glutathione beads, 16-mer random dsDNA library, 0.1% formaldehyde crosslink after washing; high values mean tight binding
# [1] = molecular target: T1, FLI1 (Homo sapiens, UniProt Q01543 1-452); conditions: protein: recombinant; tags: N-terminal GST; dsDNA, one strand shown
# T1 sequence: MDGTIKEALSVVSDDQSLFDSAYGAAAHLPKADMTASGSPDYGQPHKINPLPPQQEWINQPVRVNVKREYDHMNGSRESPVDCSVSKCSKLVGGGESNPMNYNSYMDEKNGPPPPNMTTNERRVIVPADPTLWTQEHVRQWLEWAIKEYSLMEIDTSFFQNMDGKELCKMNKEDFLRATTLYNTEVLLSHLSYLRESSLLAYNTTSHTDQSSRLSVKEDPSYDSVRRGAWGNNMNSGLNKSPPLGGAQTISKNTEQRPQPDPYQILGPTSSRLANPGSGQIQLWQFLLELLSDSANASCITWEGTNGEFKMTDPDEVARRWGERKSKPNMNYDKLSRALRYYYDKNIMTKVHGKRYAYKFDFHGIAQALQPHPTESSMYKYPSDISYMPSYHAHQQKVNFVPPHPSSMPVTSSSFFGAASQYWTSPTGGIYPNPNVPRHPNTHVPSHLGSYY
# How it was run: (§1)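 Sequencing on an Illumina NextSeq500 followed washing, crosslinking with 0.1% formaldehyde, proximity ligation (BsaI/T4 ligase, 1 h, 37 °C) and PCR amplification of pools that had been incubated for 30 min at room temperature with 200 nmole of a random double-stranded 16-mer DNA library in Tris/NaCl/DTT/glycerol buffer. Each pool held DNA-barcoded human transcription factors, expressed in yeast as GST fusions and captured on glutathione beads, plus a tag-only sample. Binding signal is a hexamer's read frequency for a factor divided by its frequency in the tag-only sample.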
# [2] = molecular target: ELF1 (Homo sapiens, UniProt P32519 1-619); conditions: protein: recombinant; tags: N-terminal GST; dsDNA, one strand shown
# ELF1, sequence (P32519 whole entry): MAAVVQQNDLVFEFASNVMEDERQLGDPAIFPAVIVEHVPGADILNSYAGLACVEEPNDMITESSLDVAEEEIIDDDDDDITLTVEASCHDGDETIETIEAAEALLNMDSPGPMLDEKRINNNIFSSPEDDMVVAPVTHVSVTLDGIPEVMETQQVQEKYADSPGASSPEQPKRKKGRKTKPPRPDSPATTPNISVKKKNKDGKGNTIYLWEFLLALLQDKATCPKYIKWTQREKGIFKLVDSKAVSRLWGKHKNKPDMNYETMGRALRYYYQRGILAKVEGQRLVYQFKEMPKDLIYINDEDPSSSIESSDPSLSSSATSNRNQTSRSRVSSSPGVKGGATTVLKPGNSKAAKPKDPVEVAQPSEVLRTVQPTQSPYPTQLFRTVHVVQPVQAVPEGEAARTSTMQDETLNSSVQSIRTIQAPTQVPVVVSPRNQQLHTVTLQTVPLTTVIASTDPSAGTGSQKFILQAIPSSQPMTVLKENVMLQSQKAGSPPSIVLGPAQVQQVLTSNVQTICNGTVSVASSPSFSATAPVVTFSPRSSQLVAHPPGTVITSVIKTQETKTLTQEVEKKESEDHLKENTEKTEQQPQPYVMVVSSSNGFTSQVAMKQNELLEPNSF
# How it was run: as §1
# [3] = molecular target: T2, EHF (Homo sapiens, UniProt Q9NZC4 1-300); conditions: protein: recombinant; tags: N-terminal GST; dsDNA, one strand shown
# T2 sequence: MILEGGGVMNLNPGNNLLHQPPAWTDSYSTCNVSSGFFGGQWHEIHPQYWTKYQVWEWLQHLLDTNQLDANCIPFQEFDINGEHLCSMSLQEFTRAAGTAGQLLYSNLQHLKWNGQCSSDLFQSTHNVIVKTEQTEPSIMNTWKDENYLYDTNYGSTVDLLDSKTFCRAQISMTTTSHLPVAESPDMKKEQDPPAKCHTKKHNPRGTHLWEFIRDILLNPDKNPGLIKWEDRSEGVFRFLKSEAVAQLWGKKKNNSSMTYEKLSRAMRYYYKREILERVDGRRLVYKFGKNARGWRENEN
# How it was run: as §1
# [4] = molecular target: SPI1 (Homo sapiens, UniProt P17947 1-270); conditions: protein: recombinant; tags: N-terminal GST; dsDNA, one strand shown
# How it was run: as §1
# [5] = molecular target: SPIB (Homo sapiens, UniProt Q01892 1-262); conditions: protein: recombinant; tags: N-terminal GST; dsDNA, one strand shown
# SPIB, sequence (Q01892 whole entry): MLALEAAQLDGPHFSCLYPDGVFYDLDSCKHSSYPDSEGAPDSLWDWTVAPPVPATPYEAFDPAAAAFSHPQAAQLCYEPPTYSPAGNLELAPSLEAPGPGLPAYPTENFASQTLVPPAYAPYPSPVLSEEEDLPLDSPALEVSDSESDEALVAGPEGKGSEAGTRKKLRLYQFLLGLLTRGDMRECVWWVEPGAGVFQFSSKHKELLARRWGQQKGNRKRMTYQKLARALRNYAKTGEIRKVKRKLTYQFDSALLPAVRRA
# How it was run: as §1
# [6] = molecular target: HSF1 (Homo sapiens, UniProt Q00613 1-529); conditions: protein: recombinant; tags: N-terminal GST; chain copies: 3; dsDNA, one strand shown
# HSF1, sequence (Q00613 whole entry): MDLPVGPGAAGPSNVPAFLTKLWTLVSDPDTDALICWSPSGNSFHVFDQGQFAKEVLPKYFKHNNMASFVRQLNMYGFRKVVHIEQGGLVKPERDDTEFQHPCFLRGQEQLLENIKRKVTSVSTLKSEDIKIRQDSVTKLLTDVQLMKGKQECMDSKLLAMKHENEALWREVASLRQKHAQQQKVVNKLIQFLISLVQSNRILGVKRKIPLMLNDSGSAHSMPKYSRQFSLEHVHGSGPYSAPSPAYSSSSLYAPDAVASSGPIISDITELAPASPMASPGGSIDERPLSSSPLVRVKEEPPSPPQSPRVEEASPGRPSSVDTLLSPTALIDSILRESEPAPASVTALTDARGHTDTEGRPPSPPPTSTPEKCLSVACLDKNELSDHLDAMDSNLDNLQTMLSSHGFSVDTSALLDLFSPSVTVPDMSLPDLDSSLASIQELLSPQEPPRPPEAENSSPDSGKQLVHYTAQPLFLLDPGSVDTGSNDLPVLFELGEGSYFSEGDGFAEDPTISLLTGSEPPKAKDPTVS
# How it was run: as §1
# [7] = molecular target: T3, ELK4 (Homo sapiens, UniProt P28324-2 1-405); conditions: protein: recombinant; tags: N-terminal GST; dsDNA, one strand shown
# T3 sequence: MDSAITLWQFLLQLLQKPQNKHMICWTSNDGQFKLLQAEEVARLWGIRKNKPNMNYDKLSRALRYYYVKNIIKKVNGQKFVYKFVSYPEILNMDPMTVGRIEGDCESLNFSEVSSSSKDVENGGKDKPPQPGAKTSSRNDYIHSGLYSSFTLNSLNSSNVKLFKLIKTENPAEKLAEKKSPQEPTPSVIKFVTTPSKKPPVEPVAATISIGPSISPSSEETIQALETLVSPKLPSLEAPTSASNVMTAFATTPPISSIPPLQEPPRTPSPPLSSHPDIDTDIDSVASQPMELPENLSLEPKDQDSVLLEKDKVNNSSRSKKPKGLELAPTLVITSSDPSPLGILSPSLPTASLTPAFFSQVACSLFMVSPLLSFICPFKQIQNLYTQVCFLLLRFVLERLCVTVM
# How it was run: as §1
# [8] = molecular target: CRX (Homo sapiens, UniProt O43186 1-299); conditions: protein: recombinant; tags: N-terminal GST; dsDNA, one strand shown
# CRX, sequence (O43186 whole entry): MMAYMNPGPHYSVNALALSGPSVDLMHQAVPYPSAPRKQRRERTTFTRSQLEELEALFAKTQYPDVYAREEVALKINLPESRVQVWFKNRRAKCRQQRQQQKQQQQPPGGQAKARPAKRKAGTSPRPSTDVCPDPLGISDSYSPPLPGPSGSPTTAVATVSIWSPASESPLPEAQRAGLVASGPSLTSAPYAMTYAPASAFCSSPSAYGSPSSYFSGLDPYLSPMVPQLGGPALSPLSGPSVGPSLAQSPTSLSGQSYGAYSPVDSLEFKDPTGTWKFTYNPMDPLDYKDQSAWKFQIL
# How it was run: as §1
# [9] = molecular target: T4, SPDEF (Homo sapiens, UniProt O95238 1-335); conditions: protein: recombinant; tags: N-terminal GST; dsDNA, one strand shown
# T4 sequence: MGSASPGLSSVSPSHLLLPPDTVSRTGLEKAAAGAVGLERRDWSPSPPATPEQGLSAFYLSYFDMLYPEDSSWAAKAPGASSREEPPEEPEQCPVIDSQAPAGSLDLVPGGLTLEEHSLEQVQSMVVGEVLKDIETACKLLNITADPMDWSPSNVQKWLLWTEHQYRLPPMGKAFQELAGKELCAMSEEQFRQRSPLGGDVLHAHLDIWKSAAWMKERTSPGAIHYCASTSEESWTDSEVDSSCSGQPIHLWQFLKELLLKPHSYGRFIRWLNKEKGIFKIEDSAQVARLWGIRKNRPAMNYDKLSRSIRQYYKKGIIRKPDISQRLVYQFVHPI
# How it was run: as §1
Sequence,binding signal [1],binding signal [2],binding signal [3],binding signal [4],binding signal [5],binding signal [6],binding signal [7],binding signal [8],binding signal [9]
TCGCGT,"1.01 fold enrichment (6-mer frequency, TF over GST control)","1 fold enrichment (6-mer frequency, TF over GST control)","1.02 fold enrichment (6-mer frequency, TF over GST control)","1 fold enrichment (6-mer frequency, TF over GST control)","1.01 fold enrichment (6-mer frequency, TF over GST control)","1.04 fold enrichment (6-mer frequency, TF over GST control)","1.06 fold enrichment (6-mer frequency, TF over GST control)",–,–
TAAGTC,"1 fold enrichment (6-mer frequency, TF over GST control)",–,–,–,–,"1.21 fold enrichment (6-mer frequency, TF over GST control)",–,"1.79 fold enrichment (6-mer frequency, TF over GST control)","1.01 fold enrichment (6-mer frequency, TF over GST control)"
